Screens as filed in PubChem.
IL1B secr inh = qHTS for Inhibitors of Inflammasome Signaling: IL-1-beta AlphaLISA Primary Screen. AID 743279, 2014. hit rate 4.7% among 360,000. activity change, % at 57.5 µM. THP-1 LPS/ATP IL-1B secretion, AlphaLISA, 16 h; stronger effect = lower value; in the data active means activity change below about -50%; inconclusive means mostly about -30% to -49%
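THP-1 cells pretreated 1 hr with compounds (up to 57.5 uM final), then stimulated with LPS (250 ng/mL final) plus ATP (1.25 mM final); secreted IL-1B measured by AlphaLISA after 16 hr, decreased signal indicating inhibition.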
ELG1 DNA repair = qHTS screen for small molecules that inhibit ELG1-dependent DNA repair in human embryonic kidney (HEK293T) cells expressing luciferase-tagged ELG1 | HEK293T ELG1-luciferase reporter, luminescence, 16 h; DNA damage induced by 5-fluorouridine | Potency, µM (series often up to 46.1 µM), for inactives: top-dose activity change, negative = inhibition, usual class: inhibitors | hit rate 2.3% among 330,000 | AID 504467, 2011; further: potency means the concentration at half of the fitted maximal effect; nearly all actives have a fitted effect of over 55% in size
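Reporter activity after DNA damage by 5-fluorouridine is monitored. Compound-treated cells incubate 16 hr at 37 °C, then ONE-Glo is added for 30 min before luminescence reading.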
Giardia kill = Small Molecules that selectively kill Giardia lamblia: qHTS | Giardia lamblia trophozoite viability | activity change, % at 7.66 µM, hits read low | AID 540267, 2011 | hit rate 0.15% among 340,000; in the data active means activity change below about -80%; inconclusive means between about -30% and that limit;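 further: parasites exposed to compound for two days anaerobically before the ATP read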
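ATP-content bioluminescence gauges trophozoite survival. Cells (100/well) receive compound and incubate anaerobically for 48 hrs at 37 deg C; detection reagent follows for 15-30 min at room temperature.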
DT40 TDP1 no CPT = qHTS for Inhibitors of human tyrosyl-DNA phosphodiesterase 1 (TDP1): qHTS in cells in absence of CPT; DT40 Tdp1-/- hTDP1 cells, no CPT, ATP luminescence, 48 h; Potency, µM (highest dose often 46.2 µM), for inactives: at the highest dose activity change, negative = growth inhibition, most hits filed as inhibitors; hit rate 15% among 420,000; AID 686978, 2013; further: potency means the concentration at half of the fitted maximal effect; nearly all actives have a fitted effect of over 55% in size
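A cellular qHTS used chicken DT40 cells lacking endogenous Tdp1 but carrying stably transfected human TDP1. Compounds were applied without camptothecin, and cell growth kinetics were judged by ATP-dependent luminescence after ≥48 hr.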
TDP1 inh = qHTS Assay for Inhibitors of Tyrosyl-DNA Phosphodiesterase (TDP1) | recombinant TDP1, AlphaScreen DNA substrate cleavage | Potency, µM (top dose mostly 130 µM), for the others: at the top dose activity change, negative = inhibition, hits mostly inhibitors | hit rate 0.28% among 350,000 | AID 485290, 2010; further: potency means the concentration at half of the fitted maximal effect; nearly all actives have a fitted effect of over 40% in size
Target sequence (Q9NUW8 whole entry, looked up): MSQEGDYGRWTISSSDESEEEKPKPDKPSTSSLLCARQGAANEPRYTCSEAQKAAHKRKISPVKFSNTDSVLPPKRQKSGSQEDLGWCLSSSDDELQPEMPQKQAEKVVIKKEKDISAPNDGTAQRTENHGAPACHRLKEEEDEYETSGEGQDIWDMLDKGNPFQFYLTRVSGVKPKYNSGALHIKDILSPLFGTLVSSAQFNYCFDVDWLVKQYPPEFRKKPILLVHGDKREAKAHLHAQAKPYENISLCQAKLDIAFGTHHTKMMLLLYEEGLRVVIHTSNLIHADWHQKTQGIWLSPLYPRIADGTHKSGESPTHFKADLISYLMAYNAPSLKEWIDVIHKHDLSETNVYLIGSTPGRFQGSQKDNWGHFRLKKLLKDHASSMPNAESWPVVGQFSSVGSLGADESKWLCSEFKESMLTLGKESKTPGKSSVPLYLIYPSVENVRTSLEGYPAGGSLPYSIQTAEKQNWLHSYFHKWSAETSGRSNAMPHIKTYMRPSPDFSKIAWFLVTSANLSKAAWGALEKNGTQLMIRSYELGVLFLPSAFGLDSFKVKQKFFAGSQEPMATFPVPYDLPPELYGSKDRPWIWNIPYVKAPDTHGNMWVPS
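Here, a 5' biotin and 3' phosphotyrosine-FITC DNA oligonucleotide reports Tdp1 activity: intact substrate bridges AlphaScreen beads, while cleavage leaves a 3' phosphate and drops signal. All incubations at room temperature.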
TDP1 cell CPT = qHTS for Inhibitors of human tyrosyl-DNA phosphodiesterase 1 (TDP1): qHTS in cells in presence of CPT; chicken DT40 Tdp1-/-;hTDP1 cells + 20 nM CPT, ATP luminescence, 48 h; Potency, µM (series often up to 46.2 µM), inactives show at the highest dose activity change, negative = growth inhibition, actives largely listed as inhibitors; hit rate 12% among 420,000; further: potency means the concentration at half of the fitted maximal effect; nearly all actives have a fitted effect of over 55% in size
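Chicken DT40 Tdp1-/- cells stably complemented with human TDP1 were seeded at 400 cells/well in medium containing 20 nM camptothecin, exposed to pin-transferred compounds, and grown at 37 °C for at least 48 hr. Viability was read as ATP luminescence.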
* = called active by the depositor; ? = inconclusive; nt = not tested or not shown; [ ] = another dose, or the depositor's remark. Compounds with a hit are over-represented: about 19% of the library has one in this group of screens. Unless noted, the call rests on the fitted dose curve; in most records, active means well fitted curve in the direction sought with a large enough effect; inconclusive means small, poorly fitted or top-dose-only effect, or another doubt; inactive means no such curve, though single readings can be large; an effect the other way counts as inactive or inconclusive. On the % scale 0 is the no-effect control and ±100 the full control effect.

SMILES	IL1B secr inh	ELG1 DNA repair	Giardia kill	DT40 TDP1 no CPT	TDP1 inh	TDP1 cell CPT
O=C(CNC1CCCCC1)N1CCc2ccccc2C1	5.8	14.0%	8.5	-16.8%	?	2.1%
CCOc1ccccc1OCCCC(=O)N1CCN(S(=O)(=O)c2ccc(C)cc2)CC1	-19.6	-17.5%	-7.0	?	4.2%	?
CCN(CC(=O)NCc1ccc(Cl)cc1)C(=O)CSCC(=O)Nc1ccc(C)cc1	-93.2*	-1.1%	1.4	-19.5%	nt	-14.9%
Cc1ccnc(-n2c(C)cc(/C=N/NC(=O)COc3cccc4cccnc34)c2C)c1	-53.7*	8.0%	1.5	-3.9%	5.2%	4.6%
Cc1ccc(C2c3c(-c4cc(C)ccc4O)n[nH]c3C(=O)N2Cc2ccco2)cc1 (stereo not given)	nt	nt	nt	?	12.3%	23.1µM*
O=C(CSc1nc2ccccc2[nH]1)NC1CCCC1	-1.7	?	-19.9	-12.0%	44.7µM*	-2.1%
NC(N)=N/N=C/c1ccc(Cl)c(Cl)c1	-97.4*	15.8%	-7.7	16.4µM*	nt	13µM*
Cc1nn(Cc2ccc(Cl)c(Cl)c2)c(C)c1NC(=O)c1cn(-c2ccccc2)nc1-c1ccccc1	?	?	-1.8	?	0.0%	?
COCCn1c(=O)c(-c2ccc(Cl)cc2)nc2cnc(Nc3ccccc3)nc21	nt	nt	nt	17.4%	nt	13.1%
CN(C(=O)c1oc(=O)c2ccccc2c1-c1ccccc1)c1cccc(Cl)c1	nt	nt	nt	23.1µM*	3.5%	18.4µM*
Cc1nn(Cc2ccccc2)c(C)c1NC(=O)c1cc(C(C)C)on1	nt	nt	nt	?	-0.9%	?
CCOC(=O)c1[nH]c(C)c(C(=O)OC(C)C(=O)Nc2ncc(Cl)cc2Cl)c1C (stereo not given)	-17.2	-17.8%	-5.9	?	-4.0%	17.8µM*
O=C1/C(=C/c2ccccc2)SC(=S)N1N1C(=O)C2CC2C1=O (stereo not given)	-11.3	-2.0%	-10.7	?	5.0%	-24.0%
Cc1ccsc1CN(C)CC(=O)Nc1cccc(S(=O)(=O)N(C)c2ccccc2)c1	-12.9	?	11.1	?	-2.9%	?
CC(C)C(NS(=O)(=O)c1cccc2nsnc12)C(=O)Nc1nccs1 (stereo not given)	27.0	23.2%	11.1	6.6%	nt	-3.6%
COc1cc(OC)cc(-c2c(-c3cccs3)c3cc(-c4ccc5c(c4)OCCO5)ccc3n2C)c1	-5.3	1.6%	16.3	14.6µM*	1.2%	?
CSc1ncccc1C(=O)NCC1Cc2cc(-c3cnccn3)ccc2O1 (stereo not given)	nt	nt	nt	-28.1%	nt	-15.7%[9.04 µM]
O=C(N/N=C/c1ccccc1O)C1CC(=O)N(c2ccc(Cl)cc2)C1 (stereo not given)	178.5	?	-29.0	3.66µM*	0.6%	7.31µM*
CC(=O)Nc1cccc(-c2ccnc3c2CC(C)(C(=O)NCc2cccc(Cl)c2)O3)c1 (stereo not given)	64.5	nt	nt	4.11µM*	nt	3.66µM*
NS(=O)(=O)c1ccc(CCNC(=O)c2ccc(Cn3c(=O)[nH]c4ccccc4c3=O)cc2)cc1	10.3	2.6%	-19.7	-0.5%	0.0%	0.0%
COc1ccc(/C=C2\SC(=Nc3ccccc3)NC2=O)cc1	nt	-17.0%	nt	nt	0.0%	nt
